The results in this text go back to PubChem BioAssay (NCI).

The nature of assay [1]: NCI Yeast Anticancer Drug Screen. Data for the rad50 strain (AID 155).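 Note: 0% = growth of vehicle-only cultures of the same strain.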 To be noted: S. cerevisiae rad50 strain growth inhibition; at 50.0 µM; stronger effect = higher value. In a few lines:
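Cells are treated with compound, grown, and their growth is then scored against vehicle-only cultures of the same repair-deficient yeast strain.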

A short description of assay [2]: NCI Yeast Anticancer Drug Screen. Data for the mec2-1 strain (AID 157). To be noted: S. cerevisiae mec2-1 strain, at 50.0 µM, stronger effect = higher value. The essentials:
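Vehicle-treated cultures served as reference for growth inhibition of compound-exposed mec2-1 yeast.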

The nature of assay [3]: NCI Yeast Anticancer Drug Screen. Data for the sgs1 mgt1 strain (AID 161).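 Note: 0% = growth of cultures given vehicle only.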 The following applies: S. cerevisiae sgs1 mgt1 strain, at 50.0 µM, stronger effect = higher value. In a few lines:
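Read-out: growth inhibition vs vehicle controls. Cells: mutant yeast strain deficient in DNA damage repair.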

Assay [4] in a line: NCI Yeast Anticancer Drug Screen. Data for the cln2 rad14 strain (AID 165).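 Note: 0% = growth equal to vehicle treated cultures.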 The following applies: S. cerevisiae cln2 rad14 strain, at 50.0 µM, stronger effect = higher value. In a few lines:
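Each compound was tested on cln2 rad14 yeast. Inhibition of growth was calculated against vehicle-exposed controls.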

The nature of assay [5]: NCI Yeast Anticancer Drug Screen. Data for the bub3 strain (AID 167). The following applies: S. cerevisiae bub3 mutant strain, at 50.0 µM, stronger effect = higher value. The essentials:
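Part of a panel of yeast mutants defective in DNA damage repair or cell cycle regulation. Each strain is grown with compound, and inhibition is calculated relative to solvent-treated cultures.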

Assay [6] can be described thus: NCI Yeast Anticancer Drug Screen. Data for the mlh1 rad18 strain (AID 175). To be noted: S. cerevisiae mlh1 rad18 strain growth inhibition; at 50.0 µM; stronger effect = higher value. The essentials:
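Vehicle-treated cultures served as the reference for growth inhibition in a yeast strain carrying DNA damage repair alterations exposed to each compound.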

This is part of a sample that, as a whole, favours compounds with a hit. Of some 79,000 tested, about 15% had one in any assay. Unmarked numbers belong to inactive results. Activity calls are given as the source filed them. Cut-off read from the data, not from the text of the source: active = growth inhibition above about 70%; inactive = the rest.

Take `CC(C)CSc1nc(N)nc2c1ncn2CC(C)C`: the growth inhibition is -8.65% in assay [1]; -6.4% in assay [2]; 32.7% in assay [3]; -21.7% in assay [4]; 29.4% in assay [5]; 18.9% in assay [6].
On to `ClCC(OCc1ccccc1)OCc1ccccc1`, for which the growth inhibition is -21.6% in assay [1]; 4.8% in assay [2]; -4.45% in assay [3]; -36% in assay [4]; 12.4% in assay [5]; 17.1% in assay [6].
On to `Cc1ccc2nc(-c3ccc4nc(-c5ccc(N=Nc6ccc(-c7nc8ccc(-c9nc%10ccc(C)c(S(=O)(=O)O)c%10s9)cc8s7)cc6)cc5)sc4c3)sc2c1S(=O)(=O)O`, for which the growth inhibition in assay [1] is 12.7%; in assay [2], -13%; in assay [3] it was 21.4%; in assay [4] it was -0.3%; in assay [5], -3.2%; in assay [6], -26.9%.
Turning to `O=C(NC(=O)c1ccccc1[N+](=O)[O-])Nc1ccc(Oc2ncc(Br)cn2)c(Cl)c1`, the growth inhibition is -1.35% in assay [1]; -30.8% in assay [2]; -19.4% in assay [3]; 0.6% in assay [4]; -9.25% in assay [5]; -56.8% in assay [6].
Take `CCCCCC(CN(C)C)C(=O)CC(SCC)c1ccc(Cl)c(Cl)c1` (stereo not given): the growth inhibition is 99.5% (active) in assay [1]; 99.5% (active) in assay [2]; 99.5% (active) in assay [3]; 99.5% (active) in assay [4]; 99.2% (active) in assay [5]; 99.3% (active) in assay [6].
For `CCOc1c(Cc2ccccc2)c(=O)n2c3ccccc3n3c(=O)n(C)c(=O)c1c23`, the growth inhibition in assay [1] is -5.8%; in assay [2], -22.4%; in assay [3], -54.2%; in assay [4], 11.8%; in assay [5], -12.8%; in assay [6] it was -25%.
`C=C1C(=O)OC2(CCCCC)CCCCC12` (stereo not given): the growth inhibition was 1.95% in assay [1]; 4.1% in assay [2]; -11.2% in assay [3]; -9.9% in assay [4]; 0.5% in assay [5]; -10.5% in assay [6].
Consider `Nc1nc(-c2ccco2)cc(-c2ccc(CO)o2)n1`, for which the growth inhibition was -21.8% in assay [1]; 3.5% in assay [2]; -10.2% in assay [3]; 8.25% in assay [4]; 16% in assay [5]; 3.9% in assay [6].
As for `CC(C)c1cc2c(O)c(c1)Cc1cc(C(C)C)cc(c1O)Cc1cc(C(C)C)cc(c1O)Cc1cc(C(C)C)cc(c1O)Cc1cc(C(C)C)cc(c1O)Cc1cc(C(C)C)cc(c1O)C2`, the growth inhibition was -21.1% in assay [1]; -0.85% in assay [2]; -14.8% in assay [3]; 14.6% in assay [4]; 3.55% in assay [5]; -24.1% in assay [6].
As for `COc1ccc(C=Nc2cc([N+](=O)[O-])ccc2O)cc1`, the growth inhibition in assay [1] is 8.5%; in assay [2] it was -2.75%; in assay [3] it was 3.75%; in assay [4], -9.45%; in assay [5], 25.5%; in assay [6], 3%.
Regarding `CCC(=O)[C@@]1(OC(C)=O)CC[C@H]2[C@@H]3CCC4=CC(=O)CC[C@]4(C)[C@H]3CC[C@@]21C`, the growth inhibition in assay [1] was 28.1%; in assay [2] it was 17.5%; in assay [3] it was 30.9%; in assay [4], 36.7%; in assay [5] it was 26.9%; in assay [6] it was 16%.
For the compound `CC(C)=CC(=O)OC1C2C(C)=CC(O)C(O)C2(C)C2C3(O)OCC24C(CC(=O)OC14)C(C)C3O` (stereo not given), the growth inhibition was 56.5% in assay [1]; 38.1% in assay [2]; 23.4% in assay [3]; 48.4% in assay [4]; 53.5% in assay [5]; 86.8% (active) in assay [6].
`CCOC(=O)CC/C(=C\NC(=O)c1ccccc1)NC(=O)c1ccccc1`: the growth inhibition in assay [1] was -9%; in assay [2] it was -26.4%; in assay [3], -21.6%; in assay [4], 16.2%; in assay [5] it was -9.55%; in assay [6], 1.9%.
As for `C=CC1CC[N-]CC1.[Cl][Cu][Cl]`, the growth inhibition in assay [1] is 6.4%; in assay [2], -1.9%; in assay [3] it was 2.75%; in assay [4], -7.6%; in assay [5], -14.6%; in assay [6], 6.35%.
Regarding `O=C1CCCCC1CC1(O)C(=O)NC2CCC(Br)CC21` (stereo not given), the growth inhibition in assay [1] is -11.6%; in assay [2], -3.3%; in assay [3], 21.6%; in assay [4], 8.75%; in assay [5], 18.7%; in assay [6], 5.6%.
Regarding `CCCCCCCCCCCCOc1ccc(F)cc1C`, the growth inhibition in assay [1] was 6%; in assay [2], -1.15%; in assay [3], 0.45%; in assay [4], 4.6%; in assay [5], 10.7%; in assay [6], 13.4%.
Consider `O=c1ccc2ccc(-c3cnc(O)[nH]c3=O)oc-2c1`, for which the growth inhibition was 25.6% in assay [1]; 2.05% in assay [2]; 5.35% in assay [3]; 1.4% in assay [4]; 2.25% in assay [5]; 10.3% in assay [6].
Take `S=c1nc[nH]c2c1CNC2`: the growth inhibition is -8.2% in assay [1]; 10.9% in assay [2]; -5.4% in assay [3]; 1.7% in assay [4]; 5.25% in assay [5]; -6.15% in assay [6].
Turning to `COC1OC2COc3ccccc3OC2C2C1N2C(N)=S` (stereo not given), the growth inhibition was 3.4% in assay [1]; 22.5% in assay [2]; 16.7% in assay [3]; 1.65% in assay [4]; 19.4% in assay [5]; 12.9% in assay [6].
On to `COC(=O)/C=C/c1cc2c(cc1-c1c(C(=O)O)cc(OC)c(OC)c1OC)OCO2`, for which the growth inhibition in assay [1] is -11.2%; in assay [2], -0.55%; in assay [3], -18.8%; in assay [4], -3.4%; in assay [5], -28.4%; in assay [6], -8.05%.
